Source: PubChem (The Scripps Research Institute Molecular Screening Center)
PAFAH2 inh: inhibitors of human PAFAH2; Q99487; recombinant PAFAH2, FP-rhodamine activity probe, fluorescence polarization; inhibition, % at 3.39 µM; 340,000 compounds, 0.99% hits; AID 492956;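 active = inhibition above the mean over all tested compounds plus 3 SD, cut at about 30% in these data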;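 also: inhibitors block probe labeling of enzyme so polarization drops; 0% = enzyme with DMSO and 100% = wells lacking PAFAH2 protein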
PKA-R1A activ: PKA-R1A complex activation; activation, % at 11.4 µM; P00514+P68181; AID 504707; 340,000 compounds, 0.083% hits; PKA-R1A dissociation, Cy5-IP20 fluorescence polarization; scaled: DMSO 0%, 113 µM cGMP 100%;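 active = percent activation above the mean of all tested compounds plus 3 SD, cut at about 19% in these data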;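 also: higher means more PKAc released from R1A so a rise in polarization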
PAFAH1B2 inh: inhibitors of human PAFAH1B2 | AID 492953 | P68402 | recombinant PAFAH1B2, FP-rhodamine activity probe, fluorescence polarization | 340,000 compounds, 1.2% hits | inhibition, % at 3.39 µM;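 active = inhibition above the mean of all tested compounds plus 3 SD, cut at about 24% in these data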;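 also: 0% = enzyme with DMSO and 100% = wells lacking PAFAH1B2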
Target sequence (P68402 whole entry, looked up): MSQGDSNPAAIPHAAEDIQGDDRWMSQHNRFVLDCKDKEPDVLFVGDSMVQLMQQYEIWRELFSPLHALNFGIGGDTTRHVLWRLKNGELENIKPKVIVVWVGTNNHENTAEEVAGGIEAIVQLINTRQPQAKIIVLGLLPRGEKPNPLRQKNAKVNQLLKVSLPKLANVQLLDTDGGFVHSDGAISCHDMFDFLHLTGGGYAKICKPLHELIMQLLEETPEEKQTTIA
PAFAH1B3 FP inh: inhibitors of human PAFAH1B3; recombinant PAFAH1B3, FP-rhodamine probe, fluorescence polarization; AID 492972; 340,000 compounds, 0.28% hits; inhibition, % at 3.39 µM;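 active = inhibition above the screen-wide average of all tested compounds plus 3 SD, cut at about 25% in these data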;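 also: 0% = enzyme with DMSO only and 100% = wells lacking PAFAH1B3 protein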
PKA-R2B act: activators of human PKA-R2B complex | AID 504700 | PKA-R2B holoenzyme dissociation, Cy5-IP20 fluorescence polarization; R2B truncated from residue 108, S112A mutant; 0% DMSO only, 100% 113 µM cGMP | 340,000 compounds, 0.079% hits | activation, % at 11.4 µM;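 active = activation above a cutoff set at the mean over all compounds plus 3 SD, cut at about 18% in these data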;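 also: higher means more holoenzyme dissociation and a rise in polarization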
Target sequence (P31323 whole entry, looked up, other chains not shown, the tested form may be a part): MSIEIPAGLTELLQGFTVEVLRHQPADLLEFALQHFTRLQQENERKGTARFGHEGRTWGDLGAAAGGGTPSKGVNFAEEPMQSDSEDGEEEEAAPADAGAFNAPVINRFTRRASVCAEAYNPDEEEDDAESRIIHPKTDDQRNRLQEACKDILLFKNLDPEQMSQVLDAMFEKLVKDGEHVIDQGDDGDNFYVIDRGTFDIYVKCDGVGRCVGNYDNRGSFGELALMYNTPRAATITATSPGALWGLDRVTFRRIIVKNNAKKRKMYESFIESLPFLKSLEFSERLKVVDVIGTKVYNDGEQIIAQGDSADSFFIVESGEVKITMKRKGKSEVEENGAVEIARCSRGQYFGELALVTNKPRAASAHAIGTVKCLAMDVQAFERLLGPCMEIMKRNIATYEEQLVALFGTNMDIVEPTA
pPAFAH inh: pPAFAH (human) enzyme inhibition | Q13093 | recombinant pPAFAH, FP-rhodamine probe fluorescence polarization | inhibition, % at 3.39 µM | 330,000 compounds, 1.5% hits | AID 463082;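 active = inhibition above the mean inhibition across the screen plus 3 SD, cut at about 25% in these data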;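 also: inhibitors block binding of the rhodamine activity-based probe so polarization drops; 0% = enzyme with DMSO and 100% = wells lacking pPAFAH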
pPAFAH confirm: confirmation of human plasma PAF acetylhydrolase (pPAFAH) inhibitors | shares compounds with pPAFAH inh | recombinant pPAFAH, FP-Rh probe fluorescence polarization | inhibition, % at 3.39 µM | 2,300 compounds, 72% hits;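 active = mean inhibition of the triplicate above the hit cutoff set for the earlier primary screen, cut at about 25% in these data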;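 also: 0% = enzyme with DMSO and 100% = wells lacking pPAFAH enzyme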
The depositor's hits bear a star; nt = not tested or not shown. The list is not random: actives were taken first. Their share in the collection is about 2.6%.

SMILES | PAFAH2 inh | PKA-R1A activ | PAFAH1B2 inh | PAFAH1B3 FP inh | PKA-R2B act | pPAFAH inh | pPAFAH confirm
COC(=O)c1csc(C2OC(CO)C(O)C2O)n1 (configuration not stated) | nt | 0 | nt | nt | -15 | nt | nt
OCC1(CO)CCCC(CO)(CO)C1O | 1 | 1 | 4 | 6 | -7 | nt | nt
O=C(O)CC(C(=O)O)N1C(=O)/C(=C/c2ccc(-c3nc4ccccc4s3)o2)SC1=S (configuration not stated) | 34* | 6 | 7 | 18 | -3 | 65* | 42*
CCOc1ccc2cc(C#N)c(SCC(=O)N3CCOCC3)nc2c1 | 1 | 4 | 0 | 7 | 2 | 82* | 6
COc1ccc2[nH]c(O)c(N=NC(=O)c3ccc(NS(=O)(=O)c4cccs4)cc3)c2c1 | 23 | 0 | 21 | 32* | -10 | 44* | 39*
C/C(=N\NC(=O)c1cc(O)ccc1O)c1cccc(NC(=O)c2cccc(Cl)c2)c1 | 11 | 5 | 7 | 11 | -1 | 38* | 15
CCOC(=O)c1ccc(S(=O)(=O)N2CCN(C(=O)C3CSC4(C)CCC(=O)N34)CC2)cc1 (configuration not stated) | 0 | 1 | 1 | 0 | -13 | -1 | nt
CC(C)NC(=O)N(C)C[C@H]1Oc2c(NC(=O)Nc3ccc(C(F)(F)F)cc3)cccc2C(=O)N([C@H](C)CO)C[C@@H]1C | 1 | -4 | 1 | -5 | 1 | 15 | nt
Cc1nnc(SCC(=O)Nc2sc3c(c2C#N)CCCC3)[nH]c1=O | 8 | 1 | 4 | 4 | -4 | 17 | nt
COCCN(C(=O)COC(=O)CCOc1ccccc1)c1c(N)n(Cc2ccccc2)c(=O)[nH]c1=O | 9 | -8 | 6 | 10 | 2 | -1 | nt
Cc1c(Cl)cnc(NC(=O)COC(=O)c2ccc([N+](=O)[O-])s2)c1Cl | 47* | 6 | 16 | 33* | -6 | 20 | nt
C[C@H](CCC(=O)NCC(=O)O)[C@H]1CC[C@H]2C3[C@H](O)C[C@@H]4C[C@H](O)CC[C@]4(C)[C@H]3C[C@H](O)[C@]12C (some centres not stated) | 4 | -7 | -1 | 9 | 1 | 0 | nt
CCC(C)N(C(=O)C(F)(F)F)C(C(=O)NC1CCCCC1)c1ccncc1 (configuration not stated) | 7 | 7 | 5 | 0 | 0 | -5 | nt
O=C(NCc1cccnc1)C(=O)NCC1OCCCN1S(=O)(=O)c1cc(F)ccc1F (configuration not stated) | nt | 4 | nt | nt | -4 | nt | nt
O=C(N/N=C1/CCSC1)c1cc(Br)ccc1O | 16 | -9 | 10 | 14 | -3 | 37* | 11
Nc1nc(-c2ccco2)c(-c2ccco2)s1 | 7 | 2 | -2 | 12 | -3 | 37* | 10
CN1CCN(C(=O)COCc2cc(-c3ccc4c(c3)OCO4)on2)CC1 | 3 | 6 | 0 | 5 | -3 | 2 | nt
COC(=O)C(Cc1ccc(O)cc1)NC(=O)C(C)NC(=O)c1ccc(C(C)(C)C)cc1 (configuration not stated) | 6 | 1 | 27* | 7 | 10 | 4 | nt
C[C@H](CO)N1C[C@H](C)[C@@H](CN(C)S(=O)(=O)c2ccc(F)cc2)Oc2ccc(NS(=O)(=O)c3ccc(F)cc3)cc2C1=O | 12 | 3 | 9 | 5 | 3 | 20 | nt
Cc1cc(NS(=O)(=O)c2ccc(Nc3nc(-c4sc(N)nc4C)cs3)cc2)no1 | 79* | -1 | 36* | 55* | -7 | 46* | 42*
CC1(C)Cc2ccccc2C(=NCC(=O)O)N1 | -6 | 6 | 3 | 10 | -8 | 35* | 2
N#Cc1c(-c2ccccc2)nc(SCC(=O)Nc2ccccc2)[nH]c1=O | -2 | 8 | 7 | 14 | -10 | -2 | nt
O=C(O)c1ccc(N/N=C/c2ccc(-c3ccccc3Cl)o2)cc1 | 7 | -7 | 2 | 8 | -2 | 45* | 16
O=C(CCc1ccccc1)NNC(=O)COc1ccc(Br)cc1 | -7 | 9 | 5 | 6 | 1 | 2 | nt
CCOC(=O)N1CCN(C(=O)c2ccc3c(=O)n4c(nc3c2)CCCCC4)CC1 | nt | nt | nt | nt | nt | 56* | 1
SMILES | PAFAH2 inh | PKA-R1A activ | PAFAH1B2 inh | PAFAH1B3 FP inh | PKA-R2B act | pPAFAH inh | pPAFAH confirm
COc1ccc(NS(=O)(=O)c2ccc(O)c(NC(=O)c3ccc(S(=O)(=O)N4CCCCCC4)cc3)c2)cc1 | -26 | -5 | 1 | -16 | -10 | 46* | 57*
Cc1ccccc1-n1c(C)cc(/C=N/Nc2ccc([N+](=O)[O-])cn2)c1C | -2 | 4 | 0 | 2 | 4 | 5 | nt
COc1ccc(NC2CCCN(C(=O)CCc3ccccc3F)C2)cc1 (configuration not stated) | 2 | 8 | 0 | -1 | 3 | 5 | nt
Cc1nc(NC(=O)COC(=O)C(NC(=O)c2ccco2)C(C)C)c(Cl)cc1Cl (configuration not stated) | 1 | 8 | -2 | -6 | 10 | 7 | nt
O=S(=O)(c1ccc2ccccc2c1)n1cccn1 | -1 | -5 | 1 | -15 | 8 | -6 | nt
Cc1ccccc1C(=O)NC(=S)NC1CCS(=O)(=O)C1 (configuration not stated) | -2 | -2 | 3 | 4 | 6 | 7 | nt
COc1cc(CC(=O)OCC(=O)N(C)C2CCCCC2)cc(OC)c1OC | 10 | -10 | 4 | 12 | -3 | 3 | nt
O=C(Nc1cc(S(=O)(=O)N2CCOCC2)ccc1O)c1ccc(NS(=O)(=O)c2ccc(Cl)s2)cc1 | 2 | -14 | 7 | -4 | -5 | 45* | 45*
Cc1ccc(C(=O)NNC(=O)CCCN2C(=O)/C(=C/c3ccccc3Cl)SC2=S)cc1 | 3 | -9 | 2 | -12 | -8 | 46* | 53*
CCN(CC)C(C(=O)Nc1ccc2c(c1)OCO2)c1ccccc1 (configuration not stated) | 10 | -7 | 6 | 6 | 6 | 44* | 4
CC(=O)Nc1ccc(S(=O)(=O)NC(C)CCc2ccccc2)cc1 (configuration not stated) | 2 | 5 | 12 | 2 | 4 | 5 | nt
CN(C)CC/C=C1/c2ccccc2COc2ccc(CC(=O)O)cc21 | 0 | -4 | -2 | -1 | 2 | 60* | 4
COc1ccc(CNC(=O)CCC(=O)Nc2ccc(Cl)cc2)cc1 | 9 | -2 | 16 | -1 | 3 | 7 | nt
CCc1noc(C)c1C(=O)OCC(=O)NC(C)c1ccccc1 (configuration not stated) | -2 | 3 | -1 | 5 | 0 | 35* | 1
O=C(OC(C(=O)Nc1cccc(C(F)(F)F)c1)c1ccccc1)C1CCCCC1 (configuration not stated) | -26 | -1 | -8 | -7 | -11 | -17 | nt
COc1cc(/C=N/NC(=O)c2cccc(NC(=O)c3ccccc3C)c2)ccc1O | -3 | 0 | 9 | 14 | -2 | 8 | nt
